PubChem BioAssay AID1159580 (chemical genetic matrix, 2015)
Screen size: about 5,500 compounds; about 2,000 (36%) were called active. Roughly 18% stayed inconclusive and do not appear here. Rule as the data show it: active = normalized growth mostly below about 0.91 (no sharp cut-off); inconclusive = no clear call, values can overlap the other calls; inactive = mostly above about 0.92. Some of the results follow.

Assay: chemical genetic growth profiling, strain panel (AID 1159580);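 also: tested at 20 µM; growth read once vehicle control cultures reached saturation at 30 °C; 1 = growth at the plate median or of vehicle wells; lower values mean less growth of the strain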
Conditions: S. cerevisiae deletion strains, growth OD

Measured: normalized growth

O=C1c2c(O)cc(O)cc2OC(c2ccc(O)c(O)c2)C1O (stereo unspecified)
inactive: locus YAL013W, strain DEP1, active compounds read low 1.03 | locus YAL040C, strain CLN3, active compounds read low 1.04 | locus YCL061C, strain MRC1 (second series), active compounds read low 0.999 | locus YDR150W, strain NUM1, active compounds read low 0.987 | locus YDR363W, strain ESC2, active compounds read low 1 | locus YER002W, strain NOP16, active compounds read low 0.998 | locus YMR307W, strain GAS1, active compounds read low 1.01 | locus YNL175C, strain NOP13, active compounds read low 0.99 | locus YNL197C, strain WHI3, active compounds read low 0.977 | locus YNL224C, strain SQS1, active compounds read low 0.993 | locus YOR083W, strain WHI5 (second series), active compounds read low 0.991
